# Experimental data published in PubChem BioAssay (EPA / NIEHS).
# Several values for one entry are separate records, joined by “and”; a condition that tells them apart may be missing. Identical values can stand only once. Records with an inconclusive call do not appear. Activity calls are given as the source filed them. The calls were made as follows, unless noted: active = hit-call score of the fitted dose curve at least 0.9, where 1 is the maximum; inactive = score below 0.9.
# Tests used:
# [1] = read-out: urokinase plasminogen activator (uPA), PLAU (gene 5328); experiment: BSK_BE3C_uPA: BioMAP Diversity Plus: BE3C Assay for urokinase plasminogen activator (uPA) Biomarker Activity (AID 2283038); settings: primary human bronchial epithelial cells; actives raise or lower the signal;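 also: uPA protein level quantified by ELISA in cell cultures; uPA read one day after compound addition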
# Outline: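 Bronchial epithelial cells (human, primary); chemical 24 h; uPA by ELISA; bidirectional fit vs DMSO. SRB (0.1%, after 10% TCA fixation, 560 nm) in parallel cultures for cytotoxicity.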
# [2] = biological target: human CYP2D6, CYP2D6 (gene 1565) (UniProt P10635); experiment: NVS_ADME_hCYP2D6: NovaScreen (NVS) CYP450-related Enzyme Activity (ADME) Assay for human CYP2D6 (AID 2283107; active = hit-call score of the fitted dose curve at least 0.9, where 1 is the maximum)
# Outline: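 Insect-cell recombinant enzyme + fluorogenic substrate, cell-free; 1 h incubation; fluorescence intensity readout. Acetonitrile = neg. ctrl/baseline. Single-point 10 uM, duplicate; follow-up concentration series.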
# [3] = biological target: rat CYP2A1, Cyp2a1 (gene 24894) (UniProt P11711); experiment: NVS_ADME_rCYP2A1: NovaScreen (NVS) CYP450-related Enzyme Activity (ADME) Assay for rat CYP2A1 (AID 2283114)
# Outline: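 Recombinant rat CYP2A1, cell-free, fluorogenic substrate turnover read by fluorescence intensity 0.75 h after dosing. Primary screen at 10 uM in duplicate; actives rerun as concentration-response up to 20 uM; loss of signal versus acetonitrile control.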
# [4] = biological target: rat CYP2C11, Cyp2c11 (gene 29277) (UniProt P08683); experiment: NVS_ADME_rCYP2C11: NovaScreen (NVS) CYP450-related Enzyme Activity (ADME) Assay for rat CYP2C11 (AID 2283118; active = hit-call score of the fitted dose curve at least 0.9, where 1 is the maximum)
# Outline: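 Cell-free recombinant rat enzyme with fluorescent substrate; readout 0.33 h after dosing, loss of signal versus acetonitrile control. Initial duplicate single-point at 10 uM; actives rerun in concentration series.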
# [5] = read-out: Plasminogen activator inhibitor-1 (PAI1), SERPINE1 (gene 5054); experiment: BSK_CASM3C_PAI1: BioMAP Diversity Plus: CASM3C Assay for Plasminogen activator inhibitor-1 (PAI1) Biomarker Activity (AID 2284284); settings: primary human coronary artery smooth muscle cells;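 also: PAI-1 protein level measured by ELISA 24 h after dosing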
# [6] = read-out: Monocyte Chemoattractant Protein-1 (MCP1), CCL2 (gene 6347); experiment: BSK_hDFCGF_MCP1: BioMAP Diversity Plus: hDFCGF Assay for Monocyte Chemoattractant Protein-1 (MCP1) Biomarker Activity (AID 2284285); settings: primary human foreskin fibroblasts
# Outline: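 Human foreskin fibroblasts (hDFCGF system) were exposed to compound and secreted MCP-1 was measured by ELISA after 24 hours. Activity was fitted relative to DMSO. Cytotoxicity was checked by SRB total-protein staining in parallel cultures.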
# [7] = read-out: Intercellular Adhesion Molecule 1 (ICAM1), ICAM1 (gene 3383); experiment: BSK_hDFCGF_ICAM1: BioMAP Diversity Plus: hDFCGF Assay for Intercellular Adhesion Molecule 1 (ICAM1) Biomarker Activity (AID 2284287); settings: primary human foreskin fibroblasts
# Outline: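 Primary human foreskin fibroblasts (hDFCGF system) dosed with chemical; ICAM-1 quantified by ELISA at 24 h relative to DMSO. Parallel SRB total-protein staining to assess overt cytotoxicity.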
# [8] = read-out: TIMP metallopeptidase inhibitor 2 (TIMP2), TIMP2 (gene 7077); experiment: BSK_hDFCGF_TIMP2: BioMAP Diversity Plus: hDFCGF Assay for TIMP metallopeptidase inhibitor 2 (TIMP2) Biomarker Activity (AID 2284289); settings: primary human foreskin fibroblasts
# Outline: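 Primary human foreskin fibroblasts in the hDFCGF system, dosed for 24 h; TIMP-2 level measured by ELISA, fitted in the positive direction against DMSO; cytotoxicity checked in parallel by sulforhodamine B total protein staining.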
# [9] = read-out: Thrombomodulin, THBD (gene 7056); experiment: BSK_LPS_Thrombomodulin: BioMAP Diversity Plus: LPS Assay for Thrombomodulin Biomarker Activity (AID 2284296); settings: primary human HUVEC with PBMC
# Outline: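 Human umbilical vein endothelial cells co-cultured with PBMC and stimulated with LPS; cell-surface thrombomodulin measured by ELISA 24 hours after compound. Gain or loss versus DMSO; cytotoxicity checked by SRB staining in parallel cultures.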
# CD69, CD69 (gene 969) = experiment: BSK_LPS_CD69: BioMAP Diversity Plus: LPS Assay for CD69 Biomarker Activity (AID 2284303); settings: primary human HUVEC with PBMC
# Outline: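 Human umbilical vein endothelial cells co-cultured with PBMC under LPS stimulation, chemical exposure 24 h; cell-surface CD69 measured by ELISA and fitted in the positive direction versus DMSO.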
# [10] = test system: zebrafish Androgen Receptor (AR), gene 100005148; experiment: ATG_zfAR_XSP1: Attagene TRANS-FACTORIAL Multi-Species (XSP1) HepG2 Assay for zebrafish Androgen Receptor (AR) (AID 2283771; active = hit-call score of the fitted dose curve at least 0.9, where 1 is the maximum)
# Outline: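 HepG2 cells were transiently transfected with a zebrafish AR-GAL4 reporter system and partially stimulated with 3 nM 6-alpha-fluorotestosterone. Reporter mRNA was measured after 24 h dosing by RT-PCR with capillary electrophoresis, and gain-of-signal was fitted relative to DMSO.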
# [11] = biological target: Nuclear receptor subfamily 1 group I member 2 (Mus musculus) (UniProt O54915); experiment: ATG_mPXR_XSP1: Attagene TRANS-FACTORIAL Multi-Species (XSP1) HepG2 Assay for mouse Pregnane X Receptor (PXR) (AID 2283803; active = hit-call score of the fitted dose curve at least 0.9, where 1 is the maximum)
# Outline: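 Transiently transfected HepG2 cells expressing a receptor-Gal4 chimera drive a GAL4-UAS reporter; 3 nM 6-alpha-fluorotestosterone included. Reporter mRNA read 24 h post-dose by RT-PCR and capillary electrophoresis; gain of signal relative to DMSO.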
# [12] = ATG_M_19_XSP2: Attagene TRANS-FACTORIAL Multi-Species (XSP2) HepG2 Assay for M32 Transcription Factor (Internal Marker) (AID 2283822; active = hit-call score of the fitted dose curve at least 0.9, where 1 is the maximum)
# Outline: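 Internal background marker in a multi-species nuclear receptor TRANS panel: transfected HepG2 cells exposed 24 h, with 3 nM 6-alpha-fluorotestosterone and 1.5 nM norgestrel present. Readout is RT-PCR of reporter transcripts resolved by capillary electrophoresis, gain-of-signal versus DMSO.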
# [13] = biological target: Nuclear receptor subfamily 1 group I member 2 (Mus musculus) (UniProt O54915); experiment: ATG_mPXR_XSP2: Attagene TRANS-FACTORIAL Multi-Species (XSP1) HepG2 Assay for mouse Pregnane X Receptor (PXR) (AID 2283831; active = hit-call score of the fitted dose curve at least 0.9, where 1 is the maximum)
# Outline: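 Reporter transcripts were quantified by RT-PCR, FAM primer extension, HpaI digestion and capillary electrophoresis after 24 h of chemical exposure in transiently transfected HepG2 cells carrying chimeric receptor-GAL4 constructs; DMSO served as baseline.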
# [14] = biological target: Estrogen receptor (Homo sapiens) (UniProt P03372); experiment: CCTE_Deisenroth_AIME_384WELL_LUC_Active: CCTE's 384-well Estrogen Receptor Transactivation Assay with AIME metabolic competence (ERTA luciferase; metabolism positive), Deisenroth Lab (AID 2284030; active = hit-call score of the fitted dose curve at least 0.9, where 1 is the maximum)
# Outline: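 AIME metabolism-positive mode: chemicals 0.002 - 200 uM, 2 h with alginate-bound PB/BNF-induced rat S9 → medium to VM7Luc4E2 ERTA, 24 h → luciferase. Positive fit vs 17beta-estradiol; n=4 typical.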
# [15] = biological target: Estrogen receptor (Homo sapiens) (UniProt P03372); experiment: CCTE_Deisenroth_AIME_384WELL_LUC_Inactive: CCTE's 384-well Estrogen Receptor Transactivation Assay without AIME metabolic competence (ERTA luciferase; metabolism negative), Deisenroth Lab (AID 2284038; active = hit-call score of the fitted dose curve at least 0.9, where 1 is the maximum;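 also: VM7Luc4E2 breast cells given medium preincubated 2 h with S9-free microspheres; hits raise estrogen receptor luciferase signal so potencies reflect agonists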)
# Outline: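 Chemicals (10-point series, 0.002 - 200 uM) were incubated 2 hours with alginate-water microsphere lids lacking S9, then the conditioned medium was transferred to VM7Luc4E2 breast cells for 24 hour. Luciferase induction was read by bioluminescence, fitted upward relative to 17beta-estradiol.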
# [16] = biological target: Estrogen receptor (Homo sapiens) (UniProt P03372); experiment: CCTE_Deisenroth_AIME_384WELL_LUC_Shift: CCTE's 384-well Estrogen Receptor Transactivation Assay with AIME metabolic competence data shift (ERTA luciferase; difference in metabolism positive and negative), Deisenroth Lab (AID 2284041);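 also: shift is response with S9 minus without S9 so positive means metabolism raised ER signal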
# Outline: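 Test chemicals (0.002–200 uM, 10-point) were pre-incubated 2 h with alginate microspheres containing phenobarbital/beta-naphthoflavone-induced male Sprague Dawley rat liver S9 or water, then medium was transferred to VM7Luc4E2 cells for 24 h luciferase readout; shift = S9-positive minus S9-negative normalized response.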
# [17] = STM_H9_OrnCyssISnorm_ratio: Stemina devTOX quickPredict H9 human embryonic stem cell (hESC)-based Assay for Ornithine (ORN):Cystine (CYSS) Ratio (AID 2283714; active = hit-call score of the fitted dose curve at least 0.9, where 1 is the maximum)
# Outline: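 Steps: H9 hESCs in pluripotent state dosed 72h, medium plus compound renewed every 24h; conditioned medium from the final 24h deproteinized in 40% acetonitrile; ORN and CYSS quantified by UPLC-HRMS with C13 spike-ins; ratio relative to vehicle.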
# PGR (gene 5241) [18] = biological target: PGR (gene 5241) (UniProt P06401); experiment: TOX21_PR_BLA_Followup_Agonist_ratio: Tox21 HEK293 Progesterone Receptor (PR) Agonism Beta-lactamase Follow-Up Assay, Ratio (AID 2283933; active = hit-call score of the fitted dose curve at least 0.9, where 1 is the maximum)
# Outline: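 PR-UAS-bla HEK293T cells (GAL4-UAS beta-lactamase reporter) in medium with 2% charcoal-stripped FBS received compounds after 6 hr at 37C, then incubated 16 hr. LiveBLAzer FRET substrate added, 2 hr room temperature; cleaved/uncleaved (ch2/ch1) ratio fitted upward versus DMSO.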
# PGR (gene 5241) [19] = biological target: PGR (gene 5241) (UniProt P06401); experiment: TOX21_PR_LUC_Followup_Agonist: Tox21 HEK293 Progesterone Receptor (PR) Agonism Luciferase Follow-Up Assay (AID 2283937)
# Outline: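 HEK293-PR-A-luc cells, pre-cultured 5 days in medium with 10% charcoal-stripped FBS, were seeded at 3,000 cells/well, rested 5 h at 37C, then exposed to compounds 16 h at 37C; luciferase read by ONE-Glo luminescence after 30 min.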
# Sequence of Nuclear receptor subfamily 1 group I member 2 (Mus musculus) (O54915 whole entry, looked up, the tested form may be a part): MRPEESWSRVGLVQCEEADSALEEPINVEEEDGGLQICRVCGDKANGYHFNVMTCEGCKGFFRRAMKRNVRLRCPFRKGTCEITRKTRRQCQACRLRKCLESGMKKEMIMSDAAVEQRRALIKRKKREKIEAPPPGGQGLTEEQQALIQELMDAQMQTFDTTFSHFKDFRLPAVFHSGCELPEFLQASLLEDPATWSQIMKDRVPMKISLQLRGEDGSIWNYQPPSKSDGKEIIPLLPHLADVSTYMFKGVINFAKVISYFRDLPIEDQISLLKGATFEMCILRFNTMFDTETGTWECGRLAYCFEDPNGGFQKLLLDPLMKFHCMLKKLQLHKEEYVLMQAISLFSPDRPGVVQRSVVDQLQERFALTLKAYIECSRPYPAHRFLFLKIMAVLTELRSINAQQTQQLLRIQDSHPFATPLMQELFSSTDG
# Sequence of PGR (gene 5241) (P06401 whole entry, looked up, the tested form may be a part): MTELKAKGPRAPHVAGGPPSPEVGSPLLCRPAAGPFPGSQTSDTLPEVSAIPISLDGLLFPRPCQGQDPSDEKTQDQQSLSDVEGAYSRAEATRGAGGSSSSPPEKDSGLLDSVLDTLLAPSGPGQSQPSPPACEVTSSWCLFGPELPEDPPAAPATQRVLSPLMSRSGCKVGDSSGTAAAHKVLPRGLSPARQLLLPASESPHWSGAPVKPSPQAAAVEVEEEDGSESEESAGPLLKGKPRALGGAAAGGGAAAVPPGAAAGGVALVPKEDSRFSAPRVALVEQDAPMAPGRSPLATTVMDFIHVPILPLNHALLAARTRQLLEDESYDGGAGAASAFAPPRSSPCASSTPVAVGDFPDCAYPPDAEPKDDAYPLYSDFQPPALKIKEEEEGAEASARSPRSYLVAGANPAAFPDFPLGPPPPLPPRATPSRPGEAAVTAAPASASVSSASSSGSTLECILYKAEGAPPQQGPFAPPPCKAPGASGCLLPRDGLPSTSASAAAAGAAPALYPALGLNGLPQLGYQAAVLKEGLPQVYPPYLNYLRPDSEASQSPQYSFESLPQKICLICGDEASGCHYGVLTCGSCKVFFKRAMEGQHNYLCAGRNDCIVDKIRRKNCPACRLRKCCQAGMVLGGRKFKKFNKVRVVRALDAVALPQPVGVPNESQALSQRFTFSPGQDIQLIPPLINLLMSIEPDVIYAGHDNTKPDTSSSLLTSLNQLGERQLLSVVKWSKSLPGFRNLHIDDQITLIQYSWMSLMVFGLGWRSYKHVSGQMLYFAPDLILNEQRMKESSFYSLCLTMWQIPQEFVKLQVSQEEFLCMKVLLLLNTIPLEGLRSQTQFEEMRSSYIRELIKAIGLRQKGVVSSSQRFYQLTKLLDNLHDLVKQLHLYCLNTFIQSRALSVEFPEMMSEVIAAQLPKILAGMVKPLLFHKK
# Sequence of Estrogen receptor (Homo sapiens) (P03372 whole entry, looked up): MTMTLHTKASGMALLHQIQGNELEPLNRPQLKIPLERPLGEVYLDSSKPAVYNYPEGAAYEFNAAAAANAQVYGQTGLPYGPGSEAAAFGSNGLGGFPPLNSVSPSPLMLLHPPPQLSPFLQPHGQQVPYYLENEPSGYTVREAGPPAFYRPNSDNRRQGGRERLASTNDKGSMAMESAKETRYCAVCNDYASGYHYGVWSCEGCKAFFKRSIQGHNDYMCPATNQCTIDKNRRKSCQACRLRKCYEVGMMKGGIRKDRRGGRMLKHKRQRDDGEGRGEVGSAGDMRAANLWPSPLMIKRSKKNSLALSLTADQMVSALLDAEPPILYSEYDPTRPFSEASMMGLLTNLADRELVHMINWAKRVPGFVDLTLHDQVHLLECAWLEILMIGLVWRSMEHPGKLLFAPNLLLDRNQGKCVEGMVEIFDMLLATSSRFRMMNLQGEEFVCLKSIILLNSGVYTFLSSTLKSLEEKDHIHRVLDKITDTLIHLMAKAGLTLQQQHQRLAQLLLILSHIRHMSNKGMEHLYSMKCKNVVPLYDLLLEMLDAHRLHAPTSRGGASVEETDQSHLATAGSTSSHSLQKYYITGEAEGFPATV
# Sequence of rat CYP2A1, Cyp2a1 (gene 24894) (P11711 whole entry, looked up): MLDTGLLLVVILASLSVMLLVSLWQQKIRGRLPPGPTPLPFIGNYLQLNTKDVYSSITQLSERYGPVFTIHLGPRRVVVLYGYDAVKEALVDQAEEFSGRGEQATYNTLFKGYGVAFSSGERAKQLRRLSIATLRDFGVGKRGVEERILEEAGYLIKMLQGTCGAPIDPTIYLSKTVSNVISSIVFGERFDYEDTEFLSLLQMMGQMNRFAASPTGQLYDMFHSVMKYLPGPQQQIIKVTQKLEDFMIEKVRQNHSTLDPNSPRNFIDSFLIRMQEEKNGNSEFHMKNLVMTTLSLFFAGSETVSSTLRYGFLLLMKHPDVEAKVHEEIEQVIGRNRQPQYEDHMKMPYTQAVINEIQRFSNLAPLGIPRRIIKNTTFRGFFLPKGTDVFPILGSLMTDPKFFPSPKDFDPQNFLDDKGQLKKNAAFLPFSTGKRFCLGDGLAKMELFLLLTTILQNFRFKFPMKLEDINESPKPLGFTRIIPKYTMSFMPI
# Sequence of rat CYP2C11, Cyp2c11 (gene 29277) (P08683 whole entry, looked up): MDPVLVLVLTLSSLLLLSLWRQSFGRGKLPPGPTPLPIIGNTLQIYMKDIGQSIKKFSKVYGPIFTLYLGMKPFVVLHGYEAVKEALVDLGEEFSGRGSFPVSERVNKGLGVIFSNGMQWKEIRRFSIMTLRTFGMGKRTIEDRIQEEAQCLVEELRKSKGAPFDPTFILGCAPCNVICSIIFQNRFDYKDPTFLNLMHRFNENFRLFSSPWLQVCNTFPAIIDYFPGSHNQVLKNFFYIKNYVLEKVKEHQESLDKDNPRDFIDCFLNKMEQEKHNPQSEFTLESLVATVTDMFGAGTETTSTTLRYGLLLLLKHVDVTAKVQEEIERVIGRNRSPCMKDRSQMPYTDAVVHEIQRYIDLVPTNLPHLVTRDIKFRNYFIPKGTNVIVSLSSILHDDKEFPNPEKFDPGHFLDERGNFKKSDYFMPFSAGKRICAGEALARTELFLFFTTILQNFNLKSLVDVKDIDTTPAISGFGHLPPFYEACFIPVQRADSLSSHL
# Sequence of human CYP2D6, CYP2D6 (gene 1565) (P10635 whole entry, looked up): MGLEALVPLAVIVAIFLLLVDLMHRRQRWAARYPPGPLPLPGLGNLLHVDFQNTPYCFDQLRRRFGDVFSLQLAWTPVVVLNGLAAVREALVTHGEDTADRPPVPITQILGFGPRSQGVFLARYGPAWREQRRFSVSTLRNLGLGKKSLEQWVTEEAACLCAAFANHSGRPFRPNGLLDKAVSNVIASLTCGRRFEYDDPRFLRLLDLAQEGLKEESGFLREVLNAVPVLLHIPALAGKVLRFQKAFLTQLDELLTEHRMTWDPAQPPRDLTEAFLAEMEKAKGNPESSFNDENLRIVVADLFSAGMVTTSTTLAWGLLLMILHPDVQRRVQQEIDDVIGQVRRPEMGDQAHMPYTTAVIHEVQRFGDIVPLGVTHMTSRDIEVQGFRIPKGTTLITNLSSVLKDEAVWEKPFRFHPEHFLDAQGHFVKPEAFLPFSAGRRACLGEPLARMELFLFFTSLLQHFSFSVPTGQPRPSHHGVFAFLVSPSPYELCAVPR
compound,measurement,setting,value
Oc1cc(Cl)ccc1Cl,outcome,[1],inactive
Nc1ccc(-c2ccc(N)c(N)c2)cc1N,AC50,[2],4.48 µM (active)
CC(Cc1ccc(C(C)(C)C)cc1)CN1C[C@@H](C)O[C@@H](C)C1 (stereo partly specified),AC50,[3],3.26 µM (active)
O=CNC(N1CCN(C(NC=O)C(Cl)(Cl)Cl)CC1)C(Cl)(Cl)Cl (stereo unspecified),AC50,[4],5.16 µM (active)
COc1ccc(CO)cc1,outcome,[5],inactive
same,outcome,[6],inactive
same,outcome,[7],inactive
same,outcome,[8],inactive
same,outcome,[9],inactive
same,outcome,"CD69, CD69 (gene 969)",inactive
Oc1ccc(C2(c3ccc(O)cc3)c3ccccc3-c3ccccc32)cc1,AC50,[5],20 µM (active)
same,AC50,[6],3.59 µM (active) and 2.48 µM (active)
same,AC50,[7],3.15 µM (active) and 2.69 µM (active)
same,AC50,[8],1.41 µM (active) and 1.34 µM (active)
same,AC50,[9],5.13 µM (active) and 5.21 µM (active)
same,AC50,"CD69, CD69 (gene 969)",14.3 µM (active) and 13.1 µM (active)
CC(C)CCCCCCCOC(=O)c1ccccc1C(=O)OCCCCCCCC(C)C,outcome,[10],inactive
same,AC50,[11],0.611 µM (active)
same,outcome,[12],inactive
same,AC50,[13],1.52 µM (active)
Cc1cc(C)c(C2=C(OC(=O)CC(C)(C)C)C3(CCCC3)OC2=O)c(C)c1,outcome,[14],inactive
same,outcome,[15],inactive
same,outcome,[16],inactive
CC(=O)c1cc2c(cc1C)C(C)(C)C(C)CC2(C)C (stereo unspecified),AC50,[10],64.4 µM (active)
same,AC50,[11],1 µM (active)
same,outcome,[12],inactive
same,AC50,[13],1.8 µM (active)
O=c1c2ccccc2c(=O)c2c1cc(Cl)c1[nH]c3c([nH]c12)c(Cl)cc1c(=O)c2ccccc2c(=O)c13,AC50,[17],10 µM (active)
O=C1C(Cl)=C(Cl)C(=O)C(Cl)=C1Cl,outcome,[17],inactive
CCCC=NO,outcome,[14],inactive
same,outcome,[15],inactive
same,outcome,[16],inactive
C[C@]12CC[C@H]3[C@@H](CC[C@@]45O[C@@H]4C(O)=C(C#N)C[C@]35C)[C@@H]1CC[C@@H]2O,outcome,PGR (gene 5241) [18],inactive
same,outcome,PGR (gene 5241) [19],inactive
N#Cc1cc(I)c(O)c(I)c1,outcome,PGR (gene 5241) [18],inactive
same,outcome,PGR (gene 5241) [19],inactive
